DAX1 inh-1 – blocks DAX1 repression of SF-1 activated StAR promoter. HEK293T StAR-luciferase reporter, SF-1/DAX-1 repression relief. inhibition, % at 6.8 µM. hit rate 1.1% among 370,000. AID 652010;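 active means inhibition above the mean over all tested compounds plus 3 SD, cut at about 3.6% in these data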;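 further: 0% = DAX-1 cells with DMSO and 100% = cells lacking DAX-1 with DMSO; higher inhibition means more luminescence from relief of DAX-1 repression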
hgDAF12 agonist – agonists of H. glycines DAF-12 nuclear receptor | HEK293 GAL4-hgDAF12 UAS-luciferase reporter, agonist luminescence; normalized to butyrate control | activation, % at 6.8 µM | hit rate 1.8% among 370,000;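 active means activation above a cutoff set at the mean of all screened compounds plus 3 SD, cut at about 10% in these data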;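 further: 0% = DMSO wells and 100% = sodium butyrate wells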
DAX1 inh-2 – inhibitors of human orphan nuclear receptor DAX1 (NR0B1); hit rate 0.99% among 340,000; inhibition, % at 6.75 µM; AID 504766; P51843; HEK293 Gal4-DAX1 luciferase reporter, luminescence;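 active means inhibition above the mean over all tested compounds plus 3 SD, cut at about 4.2% in these data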;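 further: 0% = DAX1-transfected cells with DMSO and 100% = empty-vector control cells with DMSO; inhibition shows as a rise in luminescence from relieved DAX1 repression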
Target sequence (P51843 207-470 limits assumed): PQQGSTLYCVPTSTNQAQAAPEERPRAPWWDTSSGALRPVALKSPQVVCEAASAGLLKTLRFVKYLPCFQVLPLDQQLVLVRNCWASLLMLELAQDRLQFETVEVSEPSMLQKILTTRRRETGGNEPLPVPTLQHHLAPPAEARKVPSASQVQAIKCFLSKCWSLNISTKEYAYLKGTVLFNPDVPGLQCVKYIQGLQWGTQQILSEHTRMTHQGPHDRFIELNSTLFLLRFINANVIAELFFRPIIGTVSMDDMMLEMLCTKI
ssDAF-12 act – S. stercoralis DAF-12 activation, primary screen | HEK293 ssDAF-12/GRIP1 lit1-tk-luc reporter, luminescence; % of 3 µM dafachronic acid response | activation, % at 6.8 µM | hit rate 1% among 370,000 | AID 652126;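 active means activation above the mean over all tested compounds plus 3 SD, cut at about 0.9% in these data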;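 further: 0% = DMSO-only wells and 100% = 3 µM delta7-dafachronic acid wells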
hcDAF-12 act – activators of H. contortus DAF-12 nuclear receptor | HEK293 hcDAF-12 lit1-tk-luc reporter, luminescence; 0% DMSO, 100% Δ7-dafachronic acid | activation, % at 6.8 µM | hit rate 1.4% among 370,000 | AID 652067;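 active means activation above the mean of all tested compounds plus 3 SD, cut at about 5.5% in these data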;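 further: 100% = response to 3 µM Δ7-dafachronic acid high control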
Starred values were filed as active, the others as inactive; nt = no result given. Sampled rows, rich in hits. Any-hit rate of the full collection: about 4.1%.

SMILES	DAX1 inh-1	hgDAF12 agonist	DAX1 inh-2	ssDAF-12 act	hcDAF-12 act
COc1ccccc1N1CCN(CCCCOc2c(OC)cccc2OC)CC1	-1	0	0	-1	-1
Cc1cc(C(=O)Nc2cccc(C(=O)O)c2)oc1C	3	10*	-4	0	5
CCOC1=C2CN(S(=O)(=O)c3ccc(C)cc3)[C@H](c3ccccc3)C[C@H]2[C@H]2C(=O)N(c3ccccc3)C(=O)[C@H]2C1	4.0*	-1	nt	-1	0
CCOC(=O)C1CCN(C(=O)c2cc3cc4ccc(OC)cc4nc3o2)CC1	3.8*	7	-1	-1	1
Cn1cc(C(=O)N2CCc3ccccc32)cn1	2	5	2	1.2*	6.5*
O=C1CCC(C(=O)NC2(C(=O)NC3CCCCC3)CCCCC2)N1 (stereo unspecified)	0	-1	-1	-1	-1
O=C1c2ccccc2/C(=C\c2ccc(O[C@@H]3CCCCO3)cc2)N1c1ccccc1	1	11*	nt	-1	2
NC(=O)C1(N2CCCCC2)CCN(S(=O)(=O)c2cc(Cl)ccc2Cl)CC1	1	-1	4.6*	0	2
COc1ccc(C=NNC(=O)c2cc(-c3ccc(C)c(C)c3)n[nH]2)cc1OCc1ccccc1	-2	9	nt	-1	0
COc1ccccc1CN[C@@H]1CC[C@@]23CCCN2C(=O)CCC[C@H]3C1	nt	4	nt	-1	2
CCCCNS(=O)(=O)/C=C/c1ccc(F)cc1CNC(=O)OC(C)(C)C	-1	-1	nt	-2	-2
O=C(Nc1ccc(NC(=O)c2cccs2)cc1)c1cccs1	2	7	0	-1	2
COc1ccc(N(C)S(=O)(=O)c2cccc(C(=O)OCC(=O)c3c(N)n(C)c(=O)n(C)c3=O)c2)cc1	-1	0	-4	2.5*	-1
O=C(NCc1ccc(F)cc1F)[C@@H]1CCCN1C(=O)[C@@H]1CCCN1C(=O)c1ccccc1	-1	-1	nt	-1	-2
COC(=O)C1=C(C)N(Cc2cccc(C(F)(F)F)c2)C(=NCc2ccc3c(c2)OCO3)NC1c1ccccc1C(F)(F)F (stereo unspecified)	-1	-1	nt	-1	-1
Cc1ccccc1Cn1nc(C)c(NC(=O)c2sc3ccccc3c2Cl)c1C	-2	-5	-2	-2	-2
COc1ccc(CN2CN3Cc4cc(OC)ccc4C3CS2(=O)=O)cc1 (stereo unspecified)	-1	3	nt	-2	0
CCOC(=O)Cc1csc(-n2sc3ccccc3c2=O)n1	0	1	2	0	6.3*
CCn1cc(C(=O)N2CCN(c3ccccc3OC)CC2)c2cc(OC)c(OC)cc2c1=O	-1	0	4.4*	-2	-1
CCOC(=O)C(=O)c1csc(NC(=O)CCSc2ccc(C)cc2)n1	0	-4	4.4*	-2	-2
COc1ccc(Nc2nnc(SCC(=O)NC3CC3)s2)cc1	0	-2	-1	-1	0
Cc1ccc(S(=O)(=O)NNC(=O)c2cccnc2)cc1	1	0	1	0	0
CCOC(=O)C1CCCN(C(=O)c2ccc(-c3ccccc3Cl)o2)C1 (stereo unspecified)	4.3*	7	0	0	0
N#CCN=C(c1ccccc1)c1ccccc1	0	0	-1	-1	0
O=c1c(O)c(-c2ccccc2)oc2ccccc12	1	7	4.9*	-1	-3
SMILES	DAX1 inh-1	hgDAF12 agonist	DAX1 inh-2	ssDAF-12 act	hcDAF-12 act
CCNC(=O)NC(=O)COC(=O)c1ccccc1SCC(=O)NC(=O)NCC	3.9*	12*	0	2.3*	7.9*
Cc1ccccc1NC(=O)c1ccc2nccnc2c1	0	1	0	-1	-2
O=c1[nH]c2ccccc2n1C1CCCCC1	0	0	6.1*	-2	-1
Cc1ccc(C(=O)NNC(=O)c2cccc(C)c2)cc1	1	11*	1	-1	-1
Cc1ccc(CSCC(=O)NCc2ccc(F)cc2)cc1	0	-3	0	-2	-1
CC(=O)/C=C1\OCc2cc(OCc3ccccc3)ccc21	-2	3	nt	-1	0
COc1cc(/C=N/NC(=O)c2cccnc2)cc2c1OCO2	4.1*	1	0	-2	1
COc1ccc(/C(C)=N/NC(=O)Cc2ccc(Cl)cc2)cc1	0	-1	0	-2	0
O=C(NCCc1ccccc1)c1ccccc1SCC(=O)N1CCCC1	2	6	0	1.2*	6.4*
Cc1cc(C)n2c(Nc3ccc4c(c3)OCCO4)c(-c3ccc(F)cc3)nc2n1	4.3*	6	nt	0	3
CSCCCc1cn([C@@H](CO)C(=O)NCCCCCCCCCCC(=O)N2CCNCC2)nn1	0	2	0	-1	2
Cc1ccc(C=Nc2ccccc2C(=O)Nc2ccccc2)cc1	0	-1	0	-1	0
Cc1cc(NC(=O)CSc2n[nH]c(N)n2)no1	4.3*	0	0	-1	0
O=C1NCCN/C1=C\C(=O)c1ccccc1	1	6	1	0	-1
CC(C)(C)c1ccc(/C=C/C(=O)N2CCOCC2)cc1	2	10	1	0	4
O=C(CSc1ccc(-c2ccccc2)nn1)N1CCCCC1	2	7	1	1.0*	5
Cc1ccc(C2=NN=C(NC(=O)C(F)(F)F)SC2)cc1	1	12*	0	2.3*	4
CCOC(=O)c1ccc(OC)c(OC)c1Cl	-1	0	5.8*	-1	-1
O=C(OCC(=O)N1CCCC1)c1ccccc1O	1	3	4	0	3
CC(C)N(CCO)C(=O)CCc1nnc(CCCc2ccccc2)o1	0	2	3	-1	1
CC1CCC(NC(=O)C2c3ccccc3C(=O)N2CCCN2CCOCC2)CC1 (stereo unspecified)	-1	-2	4.7*	1.0*	-1
Cc1ccc(NC(=O)COC(=O)C2CC(=O)N(Cc3ccccc3)C2)cc1F (stereo unspecified)	0	-3	2	-2	-1
COc1ccccc1NS(=O)(=O)c1cc(C(=O)NCC(c2cccs2)N2CCOCC2)ccc1C (stereo unspecified)	0	0	0	-1	2
CCCc1nc2ccc(C)cn2c1Cc1cccc(F)c1	3.9*	10	nt	1.9*	4
COc1cc(OC)cc(C(=O)Nc2cccc3c2CCCC3)c1	0	3	-1	-2	-2
COc1ccc(COC(=O)c2cccc(S(=O)(=O)N3CCCC3)c2)cc1F	-2	2	1	-1	-3
CCn1ncc(C(=O)Nc2cc(C)on2)c1C	1	12*	2	-1	1

Screening results (PubChem BioAssay)
